# In PubChem BioAssay (NCI):
# This is part of a sample that, as a whole, favours compounds with a hit. Of some 79,000 tested, about 15% had one in any assay. Unmarked numbers belong to inactive results. The source made the active and inactive calls. Cut-off read from the data, not from the text of the source: active = growth inhibition above about 70%; inactive = the rest.
# How the values were obtained:
# [1] = NCI Yeast Anticancer Drug Screen. Data for the rad52 strain (AID 147);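 note: 0% = growth of vehicle-treated control cultures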; details: S. cerevisiae rad52 mutant growth inhibition, active compounds read high
# In short: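 Genetically altered yeast (DNA damage repair defect) treated with compound; inhibition calculated relative to vehicle.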
# [2] = NCI Yeast Anticancer Drug Screen. Data for the wt1 strain (AID 149);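 note: 0% = growth of vehicle-treated wt1 cultures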; details: S. cerevisiae wt1 strain (SPY 50644) growth inhibition, active compounds read high
# In short: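 Yeast wt1 strain exposed to compounds; growth inhibition measured relative to vehicle-treated controls.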
# [3] = NCI Yeast Anticancer Drug Screen. Data for the rad50EPP+ strain (AID 151);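 note: 0% = growth of vehicle-treated control cultures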; details: S. cerevisiae rad50 mutant strain, active compounds read high
# In short: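 Strain rad50EPP+; compound exposure; % growth inhibition vs vehicle.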
# [4] = NCI Yeast Anticancer Drug Screen. Data for the mgt1 strain (AID 153); details: S. cerevisiae mgt1 mutant growth inhibition, active compounds read high
# In short: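 Read-out: yeast growth inhibition vs vehicle control. Strain mgt1, drawn from a panel altered in DNA damage repair or cell cycle control.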
# [5] = NCI Yeast Anticancer Drug Screen. Data for the rad50 strain (AID 155);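 note: 0% = growth of vehicle-only cultures of the same strain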; details: S. cerevisiae rad50 strain growth inhibition, active compounds read high
# In short: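 Yeast carrying a defined DNA repair defect were exposed to test compounds, and growth was compared with vehicle-treated controls to give percent inhibition.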
# [6] = NCI Yeast Anticancer Drug Screen. Data for the mec2-1 strain (AID 157); details: S. cerevisiae mec2-1 strain, active compounds read high
# In short: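 Cells of the genetically defined mec2-1 yeast strain are incubated with test compound. Inhibition of growth is calculated against vehicle-treated controls.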
# [7] = NCI Yeast Anticancer Drug Screen. Data for the rad14 strain (AID 159);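 note: 0% = growth of vehicle-treated control cultures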; details: S. cerevisiae rad14 strain growth inhibition, active compounds read high
# In short: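 Yeast cells carrying a defined DNA-repair defect were exposed to compounds, and growth inhibition was calculated relative to vehicle-treated control cultures.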
# [8] = NCI Yeast Anticancer Drug Screen. Data for the sgs1 mgt1 strain (AID 161);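 note: 0% = growth of cultures given vehicle only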; details: S. cerevisiae sgs1 mgt1 strain, active compounds read high
# In short: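 Mutant yeast exposed to compound; growth scored against vehicle-only wells.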
# [9] = NCI Yeast Anticancer Drug Screen. Data for the CLN2oe strain (AID 163);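 note: 0% = growth of vehicle-only control cultures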; details: S. cerevisiae CLN2oe strain, active compounds read high
# In short: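 Strain altered in cell-cycle control, incubated with compound; growth compared to solvent-treated controls.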
# [10] = NCI Yeast Anticancer Drug Screen. Data for the cln2 rad14 strain (AID 165);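 note: 0% = growth equal to vehicle treated cultures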; details: S. cerevisiae cln2 rad14 strain, active compounds read high
# In short: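 The screen exposed genetically defined yeast (cln2 rad14) to test compounds and scored growth inhibition relative to vehicle-treated controls.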
# [11] = NCI Yeast Anticancer Drug Screen. Data for the bub3 strain (AID 167); details: S. cerevisiae bub3 mutant strain, active compounds read high
# In short: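 Compounds were applied to a genetically altered yeast strain carrying a cell-cycle control defect. Growth inhibition was scored against vehicle-treated controls.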
# [12] = NCI Yeast Anticancer Drug Screen. Data for the wt2 strain (AID 169);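 note: 0% = growth of vehicle-treated yeast cultures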; details: S. cerevisiae wt2 strain growth inhibition, active compounds read high
# In short: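 Steps: yeast strain treated with compound; growth recorded; inhibition calculated relative to cultures given vehicle alone.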
# [13] = NCI Yeast Anticancer Drug Screen. Data for the mlh1 strain (AID 171);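 note: 0% = growth of vehicle-treated control cultures of the same strain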; details: S. cerevisiae mlh1 strain growth inhibition, active compounds read high
# In short: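 Yeast screen: mutant strain plus compound, growth scored against vehicle control wells.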
# [14] = NCI Yeast Anticancer Drug Screen. Data for the sgs1 strain (AID 173);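 note: 0% = growth of vehicle-only control cultures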; details: S. cerevisiae sgs1 mutant, active compounds read high
# In short: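 Inhibition of yeast growth served as the measure. The mutant strain was treated with each compound, and growth was normalised to cultures receiving vehicle alone.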
# [15] = NCI Yeast Anticancer Drug Screen. Data for the mlh1 rad18 strain (AID 175); details: S. cerevisiae mlh1 rad18 strain growth inhibition, active compounds read high
# In short: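 Compound-treated yeast growth, normalised to vehicle controls. Strain bears defined DNA repair mutations.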
# [16] = NCI Yeast Anticancer Drug Screen. Data for the rad18 strain (AID 177); details: S. cerevisiae rad18 mutant growth inhibition, active compounds read high
# In short: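 Inhibition values reflect reduced yeast growth compared with vehicle-treated controls, using a strain engineered with a DNA damage repair defect.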
# [17] = at 5.0 µM (retest, dose inferred, filed as 0.5)
# [18] = at 50.0 µM (retest, dose inferred, filed as 5.0)
compound,measurement,setting,value
COc1ccc2nc(CCc3ccccc3)ccc2c1,growth inhibition,[1]; at 1.2 µM,-18%
same,growth inhibition,[1]; at 3.7 µM,-25%
same,growth inhibition,[1]; at 11.0 µM,-14%
same,growth inhibition,[1]; at 33.0 µM,-7%
same,growth inhibition,[1]; at 100.0 µM,96% (active)
same,growth inhibition,[2]; at 1.2 µM,-5%
same,growth inhibition,[2]; at 3.7 µM,-7%
same,growth inhibition,[2]; at 11.0 µM,-1%
same,growth inhibition,[2]; at 33.0 µM,-7%
same,growth inhibition,[2]; at 100.0 µM,96% (active)
same,growth inhibition,[3]; at 1.2 µM,-7%
same,growth inhibition,[3]; at 3.7 µM,-9%
same,growth inhibition,[3]; at 11.0 µM,11%
same,growth inhibition,[3]; at 33.0 µM,26%
same,growth inhibition,[3]; at 100.0 µM,34%
same,growth inhibition,[4]; at 1.2 µM,-9%
same,growth inhibition,[4]; at 3.7 µM,-7%
same,growth inhibition,[4]; at 11.0 µM,-6%
same,growth inhibition,[4]; at 33.0 µM,-5%
same,growth inhibition,[4]; at 100.0 µM,35%
same,growth inhibition,[5]; at 1.2 µM,-20%
same,growth inhibition,[5]; at 3.7 µM,-21%
same,growth inhibition,[5]; [17],-6%
same,growth inhibition,[5]; at 11.0 µM,-27%
same,growth inhibition,[5]; at 33.0 µM,-8%
same,growth inhibition,[5]; [18],55%
same,growth inhibition,[5]; at 50.0 µM,69.3%
same,growth inhibition,[5]; at 100.0 µM,94% (active)
same,growth inhibition,[6]; at 1.2 µM,-7%
same,growth inhibition,[6]; at 3.7 µM,-5%
same,growth inhibition,[6]; [17],-7%
same,growth inhibition,[6]; at 11.0 µM,-8%
same,growth inhibition,[6]; at 33.0 µM,-11%
same,growth inhibition,[6]; [18],81% (active)
same,growth inhibition,[6]; at 50.0 µM,84.7% (active)
same,growth inhibition,[6]; at 100.0 µM,50%
same,growth inhibition,[7]; at 1.2 µM,3%
same,growth inhibition,[7]; at 3.7 µM,-8%
same,growth inhibition,[7]; at 11.0 µM,11%
same,growth inhibition,[7]; at 33.0 µM,2%
same,growth inhibition,[7]; at 100.0 µM,95% (active)
same,growth inhibition,[8]; [17],5%
same,growth inhibition,[8]; [18],87% (active)
same,growth inhibition,[8]; at 50.0 µM,84.1% (active)
same,growth inhibition,[9]; at 1.2 µM,-12%
same,growth inhibition,[9]; at 3.7 µM,-13%
same,growth inhibition,[9]; at 11.0 µM,-18%
same,growth inhibition,[9]; at 33.0 µM,-16%
same,growth inhibition,[9]; at 100.0 µM,20%
same,growth inhibition,[10]; [17],-6%
same,growth inhibition,[10]; [18],-1%
same,growth inhibition,[10]; at 50.0 µM,-7.95%
same,growth inhibition,[11]; at 1.2 µM,-6%
same,growth inhibition,[11]; at 3.7 µM,6%
same,growth inhibition,[11]; [17],14%
same,growth inhibition,[11]; at 11.0 µM,12%
same,growth inhibition,[11]; at 33.0 µM,34%
same,growth inhibition,[11]; [18],78% (active)
same,growth inhibition,[11]; at 50.0 µM,87.7% (active)
same,growth inhibition,[11]; at 100.0 µM,88% (active)
same,growth inhibition,[12]; at 1.2 µM,5%
same,growth inhibition,[12]; at 3.7 µM,4%
same,growth inhibition,[12]; at 11.0 µM,20%
same,growth inhibition,[12]; at 33.0 µM,39%
same,growth inhibition,[12]; at 100.0 µM,99% (active)
same,growth inhibition,[13]; at 1.2 µM,-15%
same,growth inhibition,[13]; at 3.7 µM,-10%
same,growth inhibition,[13]; at 11.0 µM,-12%
same,growth inhibition,[13]; at 33.0 µM,-14%
same,growth inhibition,[13]; at 100.0 µM,91% (active)
same,growth inhibition,[14]; at 1.2 µM,-24%
same,growth inhibition,[14]; at 3.7 µM,-17%
same,growth inhibition,[14]; at 11.0 µM,-3%
same,growth inhibition,[14]; at 33.0 µM,21%
same,growth inhibition,[14]; at 100.0 µM,96% (active)
same,growth inhibition,[15]; [17],-6%
same,growth inhibition,[15]; [18],70% (active)
same,growth inhibition,[15]; at 50.0 µM,30.9%
same,growth inhibition,[16]; at 1.2 µM,-11%
same,growth inhibition,[16]; at 3.7 µM,-12%
same,growth inhibition,[16]; at 11.0 µM,-13%
same,growth inhibition,[16]; at 33.0 µM,-19%
same,growth inhibition,[16]; at 100.0 µM,92% (active)
